PubChem BioAssay AID1159569 (Broad Institute, 2015)
Entries with a potency or affinity are not part of this list. Records with an inconclusive call do not appear. The source made the active and inactive calls. The rule behind the calls is not given here.

Test: toxicity to human HepG2 hepatoma cells – cell-based, plate reader, dry powder samples, cytotoxicity control, dose response (AID 1159569)
Conditions: HepG2 cytotoxicity counterscreen; series mostly up to 50 µM

| SMILES | outcome |
| --- | --- |
| Cc1ccccc1-c1ccccc1[C@H]1[C@@H](C#N)N(C(=O)c2ccccc2)[C@@H]1CO | inactive |
| C[C@@H]1CN([C@@H](C)CO)S(=O)(=O)c2ccc(C#CC3CCCC3)cc2O[C@H]1CN(C)C(=O)Cc1ccncc1 | inactive |
| O=C(C1CCCC1)N1CC2(C1)[C@@H](c1ccccc1)[C@H](CO)N2Cc1ccc(Cl)cc1 | inactive |
| COc1ccc(C#Cc2ccc3c(c2)O[C@@H](CN(C)C(=O)Nc2cccc(OC)c2)[C@@H](C)CN([C@H](C)CO)S3(=O)=O)cc1 | inactive |
| CCCC(=O)Nc1ccc2c(c1)OC[C@@H](C)N(Cc1ccccc1F)C[C@@H](C)[C@H](OC)CN(C)C2=O | inactive |
| CC(C)CNC[C@@H]1[C@@H](c2ccccc2)[C@@H](CO)N1Cc1ccc(F)cc1 | inactive |
| N#C[C@@H]1[C@H](c2ccccc2C2=CCCCC2)[C@@H](CO)N1C(=O)c1cccc(F)c1 | inactive |
| O=C(c1ccc(F)cc1)N1CC(=O)N2[C@H](C1)[C@@H](c1ccc(-c3cccnc3)cc1)[C@@H]2CO | inactive |
| COc1ccc(S(=O)(=O)Nc2ccc3c(c2)CC(=O)N([C@@H](C)CO)C[C@H](C)[C@H](CN(C)S(=O)(=O)c2ccc(OC)cc2)O3)cc1 | inactive |
| COc1cccc(S(=O)(=O)N(C)C[C@@H]2Oc3ncc(C#Cc4ccc(OC)c(OC)c4)cc3C(=O)N([C@H](C)CO)C[C@@H]2C)c1 | inactive |
| COCC#Cc1ccc(CC[C@H]2O[C@H]3CC[C@H](CO)O[C@H]3C[C@@H]2n2cc(C3CC3)nn2)cc1 | inactive |
| COc1ccc2c3c([nH]c2c1)[C@@H](CO)N(Cc1ccccc1)CC31CCN(Cc2cncnc2)CC1 | inactive |
| CO[C@@H]1CN(C)C(=O)c2ccc(NC(=O)c3ccc4c(c3)OCO4)cc2OC[C@@H](C)N(Cc2ccc3c(c2)OCO3)C[C@H]1C | inactive |
| COc1ccc(NC(=O)N2CCCCN3[C@H](CO)[C@H](c4ccc(C#Cc5ccccn5)cc4)[C@@H]3C2)cc1 | inactive |
| CC(C)(C)[S@@](=O)N1Cc2cc(C(=O)N[C@@H]3CCN(Cc4ccccc4)C3)nc(-c3cccc(-c4cccnc4)c3)c2[C@H]1CCO | inactive |
| OC[C@H]1[C@H](c2ccccc2)C2(CN(Cc3ccccc3F)C2)N1Cc1ccccc1F | inactive |
| CC(C)NC(=O)N1[C@@H](CO)[C@@H](c2ccccc2)C12CN(Cc1ccc(F)cc1)C2 | inactive |
| COc1ccc2c3c([nH]c2c1)[C@H](CO)N(S(=O)(=O)c1ccc(C)cc1)CC31CCN(C(=O)Cc2cccnc2)CC1 | inactive |
| COc1cccc(C#Cc2cnc3c(c2)C(=O)N([C@@H](C)CO)C[C@H](C)[C@@H](CN(C)C(=O)C2CCCCC2)O3)c1 | inactive |
| COc1cccc(C#Cc2ccc([C@H]3[C@@H](CO)N(C(=O)c4ccccn4)[C@H]3C#N)cc2)c1 | inactive |
